High-throughput results (PubChem BioAssay)
p53 reactivation = restores transcriptional activity of mutant p53; H1299 p53-A138V BP100-luciferase reporter, luminescence, 24 h; Potency, µM (titrated, usually from 92.2 µM), most hits filed as activators; 320,000 tested, 0.063% active; AID 504706; note: nearly all actives have a fitted effect of over 45% in size
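p53-null H1299 cells stably carrying temperature-sensitive p53-A138V and a BP100-luciferase reporter were pinned with compounds (4-point, 1:5 series) and held 24 hrs at 37 deg C. Luminescence was read 10 min after detection reagent.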
SW480 rereplic = induces DNA re-replication in SW480 colon adenocarcinoma cells | AID 624297 | 340,000 tested, 1.8% active | Potency, µM (top dose mostly 46.1 µM), most hits filed as activators | SW480 DNA re-replication, Hoechst DNA content imaging, 48 h; note: nearly all actives have a fitted effect of over 55% in size
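Quantitative HTS format with DMSO vehicle controls; 48 hr drug incubation at 37 C, then 40 min Hoechst staining and scanning imager measurement at 405 nm excitation.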
MCF10A rereplic = inducers of DNA re-replication in MCF 10A breast cells; MCF 10A DNA re-replication, Hoechst nuclear intensity, 48 h; Potency, µM (series often up to 46.1 µM), actives largely listed as activators; 350,000 tested, 2.9% active; AID 624296; note: nearly all actives have a fitted effect of over 50% in size
A-T KAP1 phos = potential ataxia-telangiectasia treatments restoring KAP-1 phosphorylation | F2112 A-T fibroblasts, KAP-1 phosphorylation AlphaLISA; neocarzinostatin DNA damage 30 min before lysis | Potency, µM (series often up to 57.5 µM), actives largely listed as activators | 320,000 tested, 0.19% active | AID 485349; note: nearly all actives have a fitted effect of over 45% in size
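hTERT-immortalized A-T patient fibroblasts (F2112), 500 cells/well in OPTI-MEM, 1% FBS, got compounds for 60 min, then NCS for 30 min at 37C. Lysates were then assayed for phospho-KAP-1 by AlphaLISA (anti-pKAP1 donor, anti-KAP1 acceptor beads), 6 hr at 25C.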
ELG1 DNA repair = ELG1-dependent DNA repair inhibition; HEK293T ELG1-luciferase reporter, luminescence, 16 h; DNA damage induced by 5-fluorouridine; Potency, µM (titrated, usually from 46.1 µM), most hits filed as inhibitors; 330,000 tested, 2.3% active; note: nearly all actives have a fitted effect of over 55% in size
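DMSO vehicle served as the neutral condition. Each well held 2,000 cells given 5-fluorouridine plus compound; after 16 hr at 37 °C/5% CO2, ONE-Glo was added and luciferase measured 30 min later.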
ELG1 genotoxic = genotoxicity induction in ELG1-luciferase HEK293T cells; HEK293T ELG1-luciferase reporter, luminescence, 16 h; 330,000 tested, 1.3% active; Potency, µM (series often up to 46 µM), hits mostly activators; note: nearly all actives have a fitted effect of over 60% in size
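16 hr compound incubation (37 °C, 5% CO2) of HEK293T cells carrying luciferase-tagged ELG1; luciferase then measured by ONE-Glo luminescence after 30 min at RT.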
Numbers stand for hits; [ ] = another dose, or the depositor's remark. Sampled rows, rich in hits. Any-hit rate of the full collection: about 7.1%. Calls come from the whole dose curve; as a rule, active = well fitted curve in the direction sought with a large enough effect; inconclusive = small, poorly fitted or top-dose-only effect, or another doubt; inactive = no such curve, though single readings can be large; an effect the other way counts as inactive or inconclusive.

Screening COc1ccc(-c2[nH]ncc2/C=C(/C#N)C(=O)NC2CCCCCC2)cc1 returned p53 reactivation inactive, SW480 rereplic 12.6µM, MCF10A rereplic 10µM, A-T KAP1 phos inactive, ELG1 DNA repair 18.4µM and ELG1 genotoxic inactive.
O=C(CCCOc1ccc(Cl)cc1Cl)N1CCN(c2ccccn2)CC1 was read as p53 reactivation inactive, SW480 rereplic inactive, MCF10A rereplic inactive, A-T KAP1 phos inactive, ELG1 DNA repair inactive and ELG1 genotoxic inactive.
Oc1ccc(NCc2ccc(OCc3ccccc3)cc2)cc1 was read as p53 reactivation inconclusive, SW480 rereplic inconclusive, MCF10A rereplic inconclusive, A-T KAP1 phos 40µM, ELG1 DNA repair inconclusive and ELG1 genotoxic inconclusive.
For O=C1N=C(N2CCOCC2)S/C1=C\c1cccs1 the results were p53 reactivation inactive, SW480 rereplic inactive, MCF10A rereplic inactive, A-T KAP1 phos inactive, ELG1 DNA repair inconclusive and ELG1 genotoxic inactive.
Screening Cc1cccc(OCCOCCSc2ncccn2)c1 returned p53 reactivation inconclusive, SW480 rereplic inactive, MCF10A rereplic inactive, A-T KAP1 phos inactive, ELG1 DNA repair inactive and ELG1 genotoxic inconclusive.
Cc1cccc(N2CCN(Cc3cn(C)nc3-c3ccccc3F)CC2)n1 was read as p53 reactivation inactive, SW480 rereplic 3.3µM, MCF10A rereplic 7.3µM, A-T KAP1 phos inactive, ELG1 DNA repair inactive and ELG1 genotoxic inactive.
Screening CCCCCn1c(=O)[nH]c2cc(C(=O)NCCc3ccc(OC)c(OC)c3)ccc2c1=O returned p53 reactivation inactive, SW480 rereplic inactive, MCF10A rereplic inactive, ELG1 DNA repair inactive and ELG1 genotoxic inactive.
Nc1ccc(N2CCN(c3ccc(F)cc3)CC2)cc1 was read as p53 reactivation inactive, SW480 rereplic inconclusive, MCF10A rereplic inconclusive, A-T KAP1 phos inactive, ELG1 DNA repair 6.5µM and ELG1 genotoxic inactive.
`COc1ccc(C(=O)CCN2CCN(c3ccccc3OC)CC2)cc1` gave p53 reactivation inactive, SW480 rereplic inconclusive, MCF10A rereplic 2.6µM, A-T KAP1 phos inactive, ELG1 DNA repair inactive and ELG1 genotoxic inactive.
For CCCC(=O)Nc1ccc(C(=O)COC(=O)c2cc(C)oc2C)cc1 the results were p53 reactivation inactive, SW480 rereplic inactive, MCF10A rereplic inactive, A-T KAP1 phos inactive, ELG1 DNA repair inactive and ELG1 genotoxic inactive.
For CCC(C)(C)n1nnnc1CN1CCN(C(c2ccccc2)c2ccccc2)CC1 the results were p53 reactivation inactive, SW480 rereplic inactive, MCF10A rereplic inactive, A-T KAP1 phos inactive, ELG1 DNA repair 21µM and ELG1 genotoxic inactive.
`CC(C)CC[n+]1ccn(-c2nc3ccccc3nc2[N-]S(=O)(=O)c2ccccc2)c1` gave p53 reactivation inactive, SW480 rereplic inactive, MCF10A rereplic inactive, A-T KAP1 phos inactive, ELG1 DNA repair inactive and ELG1 genotoxic inactive.
`CC(C)(C)S(=O)(=O)c1cnc2c(-c3ccsc3)cnn2c1N` gave p53 reactivation inactive, SW480 rereplic inconclusive, MCF10A rereplic inconclusive, A-T KAP1 phos inactive, ELG1 DNA repair inconclusive and ELG1 genotoxic inactive.
For COc1ccc(-c2csc3ncnc(NCCCO)c23)cc1 the results were p53 reactivation inactive, SW480 rereplic inactive, MCF10A rereplic inactive, A-T KAP1 phos inactive, ELG1 DNA repair 4.61µM and ELG1 genotoxic inactive.
`O=C(NC1CCCCC1)c1cccc(N2C(=O)CCC2=O)c1` gave p53 reactivation inactive, SW480 rereplic inactive, MCF10A rereplic inactive, A-T KAP1 phos inactive, ELG1 DNA repair inactive and ELG1 genotoxic inactive.
Screening COc1ccc(-c2ccc3c(c2)S(=O)(=O)c2cccc(C(=O)N4CCN(C5CCCCC5)CC4)c2C3=O)cc1OC returned p53 reactivation inactive, SW480 rereplic 21µM, MCF10A rereplic 21µM, A-T KAP1 phos inactive, ELG1 DNA repair inconclusive and ELG1 genotoxic inactive.
For O=S(=O)(c1ccc2c(c1)C(O)c1ccccc1CC2)C(F)(F)F (stereo unspecified) the results were p53 reactivation inactive, SW480 rereplic inactive, MCF10A rereplic inactive, A-T KAP1 phos inactive, ELG1 DNA repair inactive and ELG1 genotoxic inactive.
`COc1ccc(NC(=O)NC2(C(=O)N3CCCCC3)CCCCC2)cc1` gave p53 reactivation inactive, SW480 rereplic inactive, MCF10A rereplic inactive, A-T KAP1 phos inactive, ELG1 DNA repair inactive and ELG1 genotoxic inactive.
`Cc1ccc(C(=O)/C=C/c2cn(CN3CCN(C)CC3)c3ccccc23)cc1` gave p53 reactivation inconclusive, SW480 rereplic 18µM, MCF10A rereplic 18µM, A-T KAP1 phos inactive, ELG1 DNA repair inconclusive and ELG1 genotoxic 15µM.
For COc1ccc(-c2cc(N)n(S(=O)(=O)c3c(F)c(F)c(F)c(F)c3F)n2)cc1OC the results were p53 reactivation inactive, SW480 rereplic inconclusive, MCF10A rereplic inconclusive, A-T KAP1 phos inactive, ELG1 DNA repair 23µM and ELG1 genotoxic inactive.
For COc1ccc(S(=O)(=O)N(C)CC(=O)Nc2c(F)cccc2F)cc1 the results were p53 reactivation inactive, SW480 rereplic 18.4µM, MCF10A rereplic 8.2µM, A-T KAP1 phos inactive, ELG1 DNA repair inactive and ELG1 genotoxic inactive.
CN(Cc1cccnc1)C(=O)c1ccc(Cl)c(NS(=O)(=O)c2ccc(F)cc2)c1 was read as p53 reactivation inactive, SW480 rereplic inactive, MCF10A rereplic inactive, A-T KAP1 phos inactive, ELG1 DNA repair inactive and ELG1 genotoxic inactive.
Brc1ccc(C2Nc3cccc4cccc(c34)N2)o1 was read as p53 reactivation inactive, SW480 rereplic inactive, MCF10A rereplic 14.6µM, A-T KAP1 phos inactive, ELG1 DNA repair inactive and ELG1 genotoxic inactive.
CN1CCN(c2ccc(C(=O)c3cn(-c4ccc(F)c(Cl)c4)nn3)cc2)CC1 was read as p53 reactivation inactive, SW480 rereplic inactive, MCF10A rereplic inconclusive, A-T KAP1 phos inactive, ELG1 DNA repair inactive and ELG1 genotoxic inactive.
For CC(Sc1nc(N)cc(=O)[nH]1)C(=O)Nc1sc2c(c1C#N)CCCC2 (stereo unspecified) the results were p53 reactivation inactive, SW480 rereplic inactive, MCF10A rereplic inactive, A-T KAP1 phos inactive, ELG1 DNA repair 8.2µM and ELG1 genotoxic inactive.
c1ccc2c(N3CCCCCC3)nc(-c3ccncc3)nc2c1 was read as p53 reactivation inactive, SW480 rereplic inactive, MCF10A rereplic inconclusive, A-T KAP1 phos inactive, ELG1 DNA repair 7.3µM and ELG1 genotoxic inactive.
For CC(=O)c1sc(NC(=O)CN2C(=O)C3CCCCC3C2=O)nc1-c1ccccc1 (stereo unspecified) the results were p53 reactivation inactive, SW480 rereplic inactive, MCF10A rereplic inactive, A-T KAP1 phos inactive, ELG1 DNA repair inconclusive and ELG1 genotoxic inactive.
Screening CCN(Cc1nc(-c2ccccc2)no1)C(=O)c1ccco1 returned p53 reactivation inactive, SW480 rereplic inactive, MCF10A rereplic inactive, A-T KAP1 phos inactive, ELG1 DNA repair inactive and ELG1 genotoxic inactive.
CC(=O)N1CCN(C(=O)c2ccc(NS(=O)(=O)c3ccc4c(c3)OCCO4)cc2)CC1 was read as p53 reactivation inactive, SW480 rereplic inactive, MCF10A rereplic inactive, A-T KAP1 phos inactive, ELG1 DNA repair inactive and ELG1 genotoxic inactive.
